Measured potencies and affinities stand elsewhere. Calls of active or inactive are those of the source.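 Rule for the calls: active = Loss of cell signal with fitted half-effect dose at or below twice the top valid tested dose; inconclusive = Poor fit, or flat fit from -70 to -30 percent; inactive = Half-effect above limit, rising signal, or flat within 30 percent.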
Experiment: HEK293T cell cytotoxicity, dose response, cytotoxicity control for HIV Vif inhibitor project, cherry-picks (AID 652208)
Conditions: HEK293T viability, CellTiter-Glo luminescence, 24 h; series mostly up to 26 µM

SMILES	outcome
COc1ccc(C(=O)c2sc3nc(C)cc(-c4cccs4)c3c2N)cc1OC	inactive
CCOC(=O)c1c(C)[nH]c(-c2csc(N)n2)c1C	inactive
c1ccc(-c2cn3nc(-c4ccccc4)c(-c4ccccc4)nc3n2)cc1	inactive
CCN(CC)C(=O)c1ccc(C(=O)c2c(C)cc(C)cc2C)cc1	inactive
CN1CCc2c(sc(NC(=O)c3cc(Cl)sc3Cl)c2C(N)=O)C1	inactive
Cc1nnc(NC(=O)Cn2nc(C)c3ccccc3c2=O)s1	inactive
CC(NC(=O)CSc1nc2c(c(C(F)(F)F)n1)CCc1ccccc1-2)c1ccccc1 (stereo not drawn)	inactive
CCC(C)C(=O)Nn1c(C2CC2)nc2cc(OC)c(OC)cc2c1=O (stereo not drawn)	inactive
COc1cc(NC(=O)c2ccc(C)cc2C)ccc1NC(=O)c1cccs1	inactive
O=C(NNC(=O)c1cc2ccccc2oc1=O)c1ccccc1	inactive
COc1cc(-c2cnc3c(NC=O)cc(-c4ccccc4)cn23)cc(OC)c1OC	inactive
Cc1nc(-c2ccccc2OC(F)(F)F)[nH]c(=O)c1Cl	inactive
CC(=O)Nc1ccc(C2(c3ccc(NC(C)=O)cc3)NC(=O)c3ccccc32)cc1	inactive
COc1cc(C2C3=C(COC3=O)Oc3cc4c(cc32)OCO4)cc(OC)c1O (stereo not drawn)	inactive
Cc1nnc2ccc(-c3cccc(NS(=O)(=O)c4cc(F)ccc4F)c3)nn12	inactive
CC(=O)Nc1cc(NC(=O)C2C3C=CC(C3)C2C(=O)O)ccc1Cl (stereo not drawn)	inactive
COc1ccc(-c2ccc3c(N)c(C(=O)c4ccc(OC)c(OC)c4)sc3n2)cc1	inactive
N#Cc1c(-c2ccccc2)cc(C2CC2)nc1SCC(=O)c1cccs1	inactive
O=C(CSc1nnc(CNc2ccc(F)cc2)o1)c1ccccc1	inactive

SMILES	outcome
Cc1ccc(C(=O)COC(=O)c2cc(=O)[nH]c3ccccc23)cc1C	inactive
NS(=O)(=O)c1ccc(-c2ccc(/C=C3\SC(=O)NC3=O)o2)cc1	inactive
COc1ccc(CN2C3CCC2CC(NC(=O)c2cc(OC)c(OC)c(OC)c2)C3)cc1 (stereo not drawn)	inactive
Nc1nonc1-c1nc2ccccc2n1CC(=O)NC1CCCC1	inactive
O=C1c2ccccc2C(Nc2ccc(S(=O)(=O)N3CCOCC3)cc2)N1c1ccccn1 (stereo not drawn)	inactive
CCOc1nc(N2CCCCC2)nc(-n2cc(-c3ccccc3)nn2)n1	inactive
COc1ccc2nc3ccccc3nc2c1NC(=O)c1ccc(Cl)cc1	inactive
COc1ccc(/C=c2\s/c(=C/C(=O)c3ccc(C)cc3)[nH]c2=O)c(OC)c1	inactive
O=C(NCC1CC1)NC(=O)c1c(F)cccc1Cl	inactive
COc1ccc(OC)c(/C(O)=C/C(=O)C(=O)Nc2cc(C)ccc2OC)c1	inactive
Cc1cc(C)c(S(=O)(=O)N2CCN(S(=O)(=O)N3CCOCC3)CC2)c(C)c1	inactive
O=C(CN(C(=O)c1csnn1)c1ccc(F)cc1)NCc1ccc2c(c1)OCO2	inactive
COc1ccccc1N1C(=O)c2cccc3c(N(C)CCO)ccc(c23)C1=O	inactive
CC(O)CN(C)CC/C=C1/c2ccccc2CSc2ccccc21 (stereo not drawn)	inactive
Cc1nn(C)cc1CN(C)Cc1ccc(OCC(O)CN2CCCCC2)cc1 (stereo not drawn)	inactive
COc1ccc(CC(=O)OCC(=O)NCc2ccc(Cl)cc2)cc1	inactive
CCOc1ccc2nc(NS(=O)(=O)Cc3ccccc3)sc2c1	inactive
CC(C)OC(=O)c1cn(-c2ccccc2)nc1-c1ccc2c(c1)OCCO2	inactive
COC(=O)c1cc(Cl)c(NC(=O)c2cc3ccccc3o2)cc1OC	inactive
